In PubChem BioAssay (NCATS) one finds outcome data, which are given here for 33 compounds.

The structures appear in SMILES notation. Records with an inconclusive call do not appear. Activity calls are given as the source filed them. The call rests on the fitted dose curve; in most records, active means well fitted inhibition curve with a large enough effect; inconclusive means small, poorly fitted or top-dose-only effect; inactive means flat fitted curve, though single readings scatter.

Sequence of Calcium and integrin-binding protein 1 (Homo sapiens) (Q99828 whole entry, looked up): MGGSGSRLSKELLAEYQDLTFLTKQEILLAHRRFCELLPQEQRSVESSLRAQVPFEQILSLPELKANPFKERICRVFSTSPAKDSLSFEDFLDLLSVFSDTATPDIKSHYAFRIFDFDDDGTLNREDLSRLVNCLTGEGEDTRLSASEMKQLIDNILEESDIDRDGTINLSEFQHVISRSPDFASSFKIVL

The target in the assay is Calcium and integrin-binding protein 1 (Homo sapiens) (UniProt Q99828). In words: Primary qHTS for Identification of Calcium Integrin Binding Protein 1 (CIB1) Competitor (AID 1508620).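 Further: GST tagged CIB1 binding a fluorescein labelled alphaIIb integrin peptide tracer; top concentration of the series differs between compounds.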 As to conditions: CIB1-GST / FITC-alphaIIb peptide fluorescence polarization; series mostly up to 57.7 µM. The method in brief:
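CIB1-GST (1 uM final) and compound incubated 15 min at room temperature before adding FITC-alphaIIb peptide tracer (100 nM final). Competition for binding read by fluorescence polarization (ex 480, em 540) after another 15 min at room temperature.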
(In general: In qHTS, concentration-response curves come from the screen itself.)
`O=C1C=CC[C@@H]2[C@H]3CCCN4CCC[C@@H](CN12)[C@@H]34`: the result was inactive.
Under `CN[C@@H]1Cc2cccc3[nH]c(=O)n(c23)C1` stands “inactive”.
Regarding `CC(=O)Nc1ccc(OC[C@](C)(O)C(=O)Nc2ccc([N+](=O)[O-])c(C(F)(F)F)c2)cc1`, the outcome was inactive.
In the case of `CCN(CC)C(=O)c1ccc(C2=CC3(CCNCC3)Oc3cccc(O)c32)cc1`, the outcome was inactive.
`CN1[C@H]2CC(O)C[C@H]1[C@H]1O[C@H]12` (stereo partly drawn): the result was inactive.
Under `C#CC1(O)CCC2C3CCC4=CC(=O)CCC4(C)C3CCC21C` (stereo not drawn) stands “inactive”; under `Nc1ccc(Cl)cc1N`, “inactive”.
Under `Cc1ccccc1-n1c(Cn2cnc3c(N)ncnc32)nc2cccc(C)c2c1=O` stands “inactive”; under `CO/C=C(/C(=O)OC)c1ccccc1Oc1cc(Oc2ccccc2C#N)ncn1`, “inactive”.
Under `CCN1C[C@]2(OC(=O)c3ccccc3NC(C)=O)CC[C@H](OC)[C@@]34[C@H]5CC6[C@@H](OC)C[C@](O)(C(C[C@@H]23)[C@@H]14)[C@@]5(O)[C@@H]6OC` stands “inactive”; under `O=S(=O)(F)Cc1ccccc1`, “inactive”; under `O=c1cccc2n1CC1CNC[C@H]2C1`, “inactive”.
On to `CCNC(=O)CC1N=C(c2ccc(Cl)cc2)c2cc(OC)ccc2-n2c(C)nnc21` (stereo not drawn), for which the outcome was inactive.
Under `O=C(O)CNC(=O)c1c(O)c2ccccc2n(Cc2ccccc2)c1=O` stands “inactive”; under `CCOC(=O)Nc1ccc(NCc2ccc(F)cc2)cc1N`, “inactive”; under `C[C@](O)(COc1ccc(C#N)cc1)C(=O)Nc1ccc(C#N)c(C(F)(F)F)c1`, “inactive”.
For the compound `COC1=C[C@@H]2[C@@H]3Cc4ccc(OC)c(O)c4[C@]2(CCN3C)CC1=O`, the result was inactive.
Under `Cc1ccccc1-n1c(Cn2ncc3c(N)ncnc32)nc2cccc(C)c2c1=O` stands “inactive”.
Under `Clc1ccccc1C(c1ccccc1)(c1ccccc1)n1cccn1` stands “inactive”; under `C[C@]12CC[C@@H]3[C@@H](CCC4=CC(=O)CC[C@@H]43)[C@@H]1CC[C@@H]2OC(=O)CCc1ccccc1`, “inactive”; under `Cc1c(C(=O)c2cccc3ccccc23)c2cccc3c2n1[C@H](CN1CCOCC1)CO3`, “inactive”.
In the case of `CC(C)[C@]12O[C@H]1[C@@H]1O[C@]13[C@]1(O[C@H]1C[C@H]1C4=C(CC[C@@]13C)C(=O)OC4)[C@@H]2O`, the outcome was inactive.
Under `O=C(N[C@@H](COc1ccc2[nH]c(=O)[nH]c2c1)c1ccccc1)c1cccn(Cc2ccc(F)c(F)c2)c1=O` stands “inactive”; under `Nc1ccc(N=Nc2ccccc2)cc1`, “inactive”; under `CCc1c(C(=O)C(N)=O)c2c(OCC(=O)O)cccc2n1Cc1ccccc1`, “inactive”.
Under `c1ccc2c(CN3CCNCC3)cccc2c1` stands “inactive”.
With `CCCCCCCCCC(CC)c1ccc(S(=O)(=O)O)cc1` (stereo not drawn), the result was inactive.
Under `O=c1[nH]c2ccc(Cl)cc2c(N[C@@H]2CN3CCC2CC3)c1-c1nc2ccccc2[nH]1` stands “inactive”; under `O=c1[nH]c2ccccc2n1C1CCN(Cc2ccc(-c3[nH]c4cc5ncnc5cc4nc3-c3ccccc3)cc2)CC1`, “inactive”; under `CCCC[N+]1(C)[C@H]2CC(OC(=O)[C@H](CO)c3ccccc3)C[C@H]1[C@H]1O[C@H]12` (stereo partly drawn), “inactive”.
Under `O=C(Oc1ccc([N+](=O)[O-])cc1)N1CCC(C(O)(c2ccc3c(c2)OCO3)c2ccc3c(c2)OCO3)CC1` stands “inactive”.
Under `O=C(O)CCCOc1ccc(Cl)cc1Cl` stands “inactive”.
In the case of `C[C@]12CC[C@H]3[C@@H](CCC4=CC(=O)CC[C@@]43C)[C@H]1CC[C@H]2OC(=O)CCC1CCCC1`, the outcome was inactive.
